The target of experiment [1] is T1, Protein kinase C zeta type (Homo sapiens) (UniProt Q05513).
T1 sequence (whole entry): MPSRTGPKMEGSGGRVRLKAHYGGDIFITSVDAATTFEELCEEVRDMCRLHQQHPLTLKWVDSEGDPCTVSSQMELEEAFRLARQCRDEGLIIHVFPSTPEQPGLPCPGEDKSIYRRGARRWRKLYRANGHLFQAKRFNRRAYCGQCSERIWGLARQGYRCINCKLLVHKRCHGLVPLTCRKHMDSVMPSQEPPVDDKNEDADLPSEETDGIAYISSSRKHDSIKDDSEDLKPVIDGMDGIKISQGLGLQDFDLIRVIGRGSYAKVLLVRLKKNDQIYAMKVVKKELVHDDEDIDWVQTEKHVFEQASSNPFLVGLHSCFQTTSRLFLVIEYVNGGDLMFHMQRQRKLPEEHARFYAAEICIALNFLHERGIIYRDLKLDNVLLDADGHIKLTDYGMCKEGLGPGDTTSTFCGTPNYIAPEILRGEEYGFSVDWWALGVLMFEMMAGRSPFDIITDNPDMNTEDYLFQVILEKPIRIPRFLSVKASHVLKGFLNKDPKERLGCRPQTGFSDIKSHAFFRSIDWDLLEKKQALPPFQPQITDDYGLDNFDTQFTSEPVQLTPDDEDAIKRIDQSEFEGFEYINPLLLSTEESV
The following applies: at 1 µM.

In experiment [2] the target is T2, Mitogen-activated protein kinase kinase kinase 5 (Homo sapiens) (UniProt Q99683).
T2 sequence (whole entry): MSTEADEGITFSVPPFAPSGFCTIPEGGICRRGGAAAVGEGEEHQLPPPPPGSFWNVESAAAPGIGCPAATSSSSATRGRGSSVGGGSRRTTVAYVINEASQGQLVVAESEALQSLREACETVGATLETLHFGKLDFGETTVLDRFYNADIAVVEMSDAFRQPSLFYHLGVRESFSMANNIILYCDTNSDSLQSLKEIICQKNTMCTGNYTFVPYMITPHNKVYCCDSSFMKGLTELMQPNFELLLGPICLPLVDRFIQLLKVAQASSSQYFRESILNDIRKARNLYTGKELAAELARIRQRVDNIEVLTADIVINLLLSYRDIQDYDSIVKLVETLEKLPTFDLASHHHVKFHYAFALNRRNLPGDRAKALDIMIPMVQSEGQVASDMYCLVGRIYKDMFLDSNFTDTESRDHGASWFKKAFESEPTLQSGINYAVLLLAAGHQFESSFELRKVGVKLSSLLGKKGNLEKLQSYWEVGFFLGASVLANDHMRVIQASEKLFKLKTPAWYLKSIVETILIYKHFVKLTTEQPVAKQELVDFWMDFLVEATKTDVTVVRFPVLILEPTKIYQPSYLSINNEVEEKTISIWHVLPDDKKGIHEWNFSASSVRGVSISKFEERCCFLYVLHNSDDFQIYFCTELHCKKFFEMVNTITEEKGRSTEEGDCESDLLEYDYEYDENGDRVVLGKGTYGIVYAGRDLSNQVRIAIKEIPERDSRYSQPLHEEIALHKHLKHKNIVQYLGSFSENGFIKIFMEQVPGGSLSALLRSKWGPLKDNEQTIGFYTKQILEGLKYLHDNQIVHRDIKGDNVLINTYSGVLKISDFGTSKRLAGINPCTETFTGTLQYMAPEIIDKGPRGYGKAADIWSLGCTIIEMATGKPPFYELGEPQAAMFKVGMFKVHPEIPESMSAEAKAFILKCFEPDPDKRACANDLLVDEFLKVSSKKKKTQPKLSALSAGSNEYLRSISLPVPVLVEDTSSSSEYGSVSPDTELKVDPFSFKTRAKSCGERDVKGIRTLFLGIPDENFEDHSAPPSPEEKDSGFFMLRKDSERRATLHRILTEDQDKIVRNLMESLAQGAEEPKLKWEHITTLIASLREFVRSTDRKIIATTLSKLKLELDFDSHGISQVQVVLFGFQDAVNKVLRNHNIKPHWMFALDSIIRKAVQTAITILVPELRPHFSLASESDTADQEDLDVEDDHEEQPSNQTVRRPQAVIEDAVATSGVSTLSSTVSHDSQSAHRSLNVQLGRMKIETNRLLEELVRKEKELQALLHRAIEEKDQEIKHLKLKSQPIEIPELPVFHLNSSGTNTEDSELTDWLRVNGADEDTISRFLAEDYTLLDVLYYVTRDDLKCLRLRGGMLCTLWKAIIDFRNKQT
Particulars: at 10 µM; call rule not given here.

In experiment [3] the target is Tyrosine-protein kinase ABL1 (Homo sapiens) (UniProt P00519). The following applies: at 1 µM.
Experiment [4] shares this target. The following applies: at 10 µM.
Experiment [5] addresses Tyrosine-protein kinase ABL2 (Homo sapiens) (UniProt P42684). Particulars: at 1 µM.
Experiment [6] shares this target. The following applies: at 10 µM.
For experiment [7], the target named is T3, Aurora kinase A (Homo sapiens) (UniProt O14965).
T3 sequence (whole entry): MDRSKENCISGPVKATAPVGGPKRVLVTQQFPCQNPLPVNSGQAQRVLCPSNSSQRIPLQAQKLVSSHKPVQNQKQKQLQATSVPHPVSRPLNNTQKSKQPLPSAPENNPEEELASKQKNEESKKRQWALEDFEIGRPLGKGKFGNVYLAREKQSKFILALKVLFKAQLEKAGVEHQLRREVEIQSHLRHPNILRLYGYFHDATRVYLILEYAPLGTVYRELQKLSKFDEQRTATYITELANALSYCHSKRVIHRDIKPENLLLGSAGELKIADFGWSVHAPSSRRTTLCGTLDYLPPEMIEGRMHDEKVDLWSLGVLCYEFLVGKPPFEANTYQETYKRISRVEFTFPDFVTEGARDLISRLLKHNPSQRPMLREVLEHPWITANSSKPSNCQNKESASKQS
The following applies: at 1 µM.

Experiment [8] concerns the target T3, Aurora kinase A (Homo sapiens). The following applies: at 10 µM.
In experiment [9] the target is Aurora kinase B (Homo sapiens) (UniProt Q96GD4). The following applies: at 1 µM.
Experiment [10] has the same target. The following applies: at 10 µM.
For experiment [11], the target named is T4, Aurora kinase C (Homo sapiens) (UniProt Q9UQB9).
T4 sequence (whole entry): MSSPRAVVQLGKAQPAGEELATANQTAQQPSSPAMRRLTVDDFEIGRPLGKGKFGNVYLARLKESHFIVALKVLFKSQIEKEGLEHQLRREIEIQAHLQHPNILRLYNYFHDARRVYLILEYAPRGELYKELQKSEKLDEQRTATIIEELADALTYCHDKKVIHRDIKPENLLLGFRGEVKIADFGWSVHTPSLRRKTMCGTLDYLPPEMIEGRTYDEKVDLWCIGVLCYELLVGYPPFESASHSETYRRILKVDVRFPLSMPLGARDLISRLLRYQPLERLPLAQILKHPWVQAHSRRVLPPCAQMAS
The following applies: at 1 µM.

The target of experiment [12] is T4, Aurora kinase C (Homo sapiens). The following applies: at 10 µM.
Experiment [13] concerns the target Tyrosine-protein kinase receptor UFO (Homo sapiens) (UniProt P30530). Particulars: at 1 µM.
Experiment [14] shares this target. Particulars: at 10 µM.
Experiment [15] concerns the target Protein-tyrosine kinase 6 (Homo sapiens) (UniProt Q13882). Particulars: at 1 µM.
The target is the same in experiment [16]. The following applies: at 10 µM.
The target of experiment [17] is Tyrosine-protein kinase BTK (Homo sapiens) (UniProt Q06187). The following applies: at 1 µM.
Experiment [18] has the same target. The following applies: at 10 µM.
The target of experiment [19] is Tyrosine-protein kinase Blk (Homo sapiens) (UniProt P51451). Particulars: at 1 µM.
For experiment [20] the target is unchanged. Particulars: at 10 µM.

Each structure is given as a SMILES string.

Sequence of Tyrosine-protein kinase ABL1 (Homo sapiens) (P00519 whole entry): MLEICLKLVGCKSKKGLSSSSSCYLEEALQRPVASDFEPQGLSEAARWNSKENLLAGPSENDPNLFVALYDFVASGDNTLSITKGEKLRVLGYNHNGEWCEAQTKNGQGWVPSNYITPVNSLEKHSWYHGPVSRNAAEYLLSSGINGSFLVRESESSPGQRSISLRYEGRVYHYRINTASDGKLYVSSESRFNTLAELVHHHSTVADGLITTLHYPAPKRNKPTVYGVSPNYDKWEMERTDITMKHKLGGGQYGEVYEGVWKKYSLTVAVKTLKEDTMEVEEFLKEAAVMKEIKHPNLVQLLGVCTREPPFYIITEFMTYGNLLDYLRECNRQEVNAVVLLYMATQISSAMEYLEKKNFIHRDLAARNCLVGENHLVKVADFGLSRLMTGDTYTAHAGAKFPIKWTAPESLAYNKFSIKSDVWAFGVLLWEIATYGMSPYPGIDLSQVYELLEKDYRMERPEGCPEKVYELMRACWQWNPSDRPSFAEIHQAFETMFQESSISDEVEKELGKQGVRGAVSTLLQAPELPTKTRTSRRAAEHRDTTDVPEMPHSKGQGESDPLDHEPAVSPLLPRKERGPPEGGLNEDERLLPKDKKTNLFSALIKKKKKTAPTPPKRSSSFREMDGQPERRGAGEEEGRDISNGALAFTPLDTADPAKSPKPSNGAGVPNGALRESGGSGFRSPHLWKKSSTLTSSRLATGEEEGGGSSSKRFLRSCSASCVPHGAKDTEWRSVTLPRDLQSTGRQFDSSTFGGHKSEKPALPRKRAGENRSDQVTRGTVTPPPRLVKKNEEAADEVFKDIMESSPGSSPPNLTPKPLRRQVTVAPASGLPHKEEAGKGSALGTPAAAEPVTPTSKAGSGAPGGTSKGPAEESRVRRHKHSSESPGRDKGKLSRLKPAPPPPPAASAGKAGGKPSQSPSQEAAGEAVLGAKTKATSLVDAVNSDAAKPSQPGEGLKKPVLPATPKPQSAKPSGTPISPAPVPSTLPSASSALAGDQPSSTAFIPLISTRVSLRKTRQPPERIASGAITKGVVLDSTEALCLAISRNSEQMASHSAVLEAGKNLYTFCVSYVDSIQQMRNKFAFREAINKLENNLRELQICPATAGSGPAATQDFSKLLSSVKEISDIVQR
Sequence of Tyrosine-protein kinase receptor UFO (Homo sapiens) (P30530 whole entry): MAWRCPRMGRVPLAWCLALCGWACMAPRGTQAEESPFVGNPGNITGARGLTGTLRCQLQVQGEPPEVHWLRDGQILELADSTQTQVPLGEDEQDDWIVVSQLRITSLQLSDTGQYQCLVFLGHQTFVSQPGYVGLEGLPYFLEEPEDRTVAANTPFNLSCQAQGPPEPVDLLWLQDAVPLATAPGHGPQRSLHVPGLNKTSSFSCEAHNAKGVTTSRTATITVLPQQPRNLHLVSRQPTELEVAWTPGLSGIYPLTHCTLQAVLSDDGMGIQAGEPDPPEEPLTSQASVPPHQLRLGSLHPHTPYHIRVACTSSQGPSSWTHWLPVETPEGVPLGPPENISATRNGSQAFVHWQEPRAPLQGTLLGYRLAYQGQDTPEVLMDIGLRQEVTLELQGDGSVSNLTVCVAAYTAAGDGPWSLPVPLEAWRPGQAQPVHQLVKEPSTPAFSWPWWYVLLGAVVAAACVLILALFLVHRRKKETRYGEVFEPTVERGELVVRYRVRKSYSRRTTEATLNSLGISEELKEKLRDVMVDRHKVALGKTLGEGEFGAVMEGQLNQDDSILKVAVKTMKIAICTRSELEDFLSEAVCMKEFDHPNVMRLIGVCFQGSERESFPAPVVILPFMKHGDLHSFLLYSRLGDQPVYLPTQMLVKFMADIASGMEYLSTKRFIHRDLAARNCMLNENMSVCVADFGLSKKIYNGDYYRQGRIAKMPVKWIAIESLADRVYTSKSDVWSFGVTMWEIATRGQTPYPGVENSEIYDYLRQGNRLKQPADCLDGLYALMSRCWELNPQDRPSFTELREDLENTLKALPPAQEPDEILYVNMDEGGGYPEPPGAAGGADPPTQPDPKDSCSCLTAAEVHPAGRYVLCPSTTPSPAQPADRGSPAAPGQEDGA
Sequence of Tyrosine-protein kinase ABL2 (Homo sapiens) (P42684 whole entry): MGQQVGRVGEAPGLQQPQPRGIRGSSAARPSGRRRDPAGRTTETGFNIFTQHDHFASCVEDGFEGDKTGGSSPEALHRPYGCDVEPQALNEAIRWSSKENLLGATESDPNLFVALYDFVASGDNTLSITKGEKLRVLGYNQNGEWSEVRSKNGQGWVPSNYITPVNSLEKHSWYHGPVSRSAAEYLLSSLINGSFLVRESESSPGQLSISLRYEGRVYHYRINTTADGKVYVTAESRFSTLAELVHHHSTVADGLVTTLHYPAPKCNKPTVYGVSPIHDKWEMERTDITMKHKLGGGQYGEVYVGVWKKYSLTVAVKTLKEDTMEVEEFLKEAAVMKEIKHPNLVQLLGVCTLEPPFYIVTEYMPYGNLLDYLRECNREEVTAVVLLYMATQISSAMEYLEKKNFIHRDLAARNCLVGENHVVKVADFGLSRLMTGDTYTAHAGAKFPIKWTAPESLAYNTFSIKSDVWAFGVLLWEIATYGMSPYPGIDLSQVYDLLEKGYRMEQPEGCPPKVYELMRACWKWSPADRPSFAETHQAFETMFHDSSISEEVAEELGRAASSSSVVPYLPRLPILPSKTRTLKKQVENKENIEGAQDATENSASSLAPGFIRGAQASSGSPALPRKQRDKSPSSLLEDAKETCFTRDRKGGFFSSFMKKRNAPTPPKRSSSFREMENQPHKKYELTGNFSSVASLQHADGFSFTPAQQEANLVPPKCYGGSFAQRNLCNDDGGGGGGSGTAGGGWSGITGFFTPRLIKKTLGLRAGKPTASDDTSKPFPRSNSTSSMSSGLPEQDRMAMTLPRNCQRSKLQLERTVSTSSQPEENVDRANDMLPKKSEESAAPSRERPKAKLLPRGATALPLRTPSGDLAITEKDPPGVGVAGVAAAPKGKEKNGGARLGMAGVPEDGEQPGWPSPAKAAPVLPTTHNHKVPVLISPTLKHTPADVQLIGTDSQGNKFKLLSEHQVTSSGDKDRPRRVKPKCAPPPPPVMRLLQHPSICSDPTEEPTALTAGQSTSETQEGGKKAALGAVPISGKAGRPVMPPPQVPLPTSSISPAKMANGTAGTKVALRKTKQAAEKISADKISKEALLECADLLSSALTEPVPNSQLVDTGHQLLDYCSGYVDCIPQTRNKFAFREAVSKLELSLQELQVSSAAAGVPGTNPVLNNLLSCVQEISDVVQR
Sequence of Tyrosine-protein kinase BTK (Homo sapiens) (Q06187 whole entry): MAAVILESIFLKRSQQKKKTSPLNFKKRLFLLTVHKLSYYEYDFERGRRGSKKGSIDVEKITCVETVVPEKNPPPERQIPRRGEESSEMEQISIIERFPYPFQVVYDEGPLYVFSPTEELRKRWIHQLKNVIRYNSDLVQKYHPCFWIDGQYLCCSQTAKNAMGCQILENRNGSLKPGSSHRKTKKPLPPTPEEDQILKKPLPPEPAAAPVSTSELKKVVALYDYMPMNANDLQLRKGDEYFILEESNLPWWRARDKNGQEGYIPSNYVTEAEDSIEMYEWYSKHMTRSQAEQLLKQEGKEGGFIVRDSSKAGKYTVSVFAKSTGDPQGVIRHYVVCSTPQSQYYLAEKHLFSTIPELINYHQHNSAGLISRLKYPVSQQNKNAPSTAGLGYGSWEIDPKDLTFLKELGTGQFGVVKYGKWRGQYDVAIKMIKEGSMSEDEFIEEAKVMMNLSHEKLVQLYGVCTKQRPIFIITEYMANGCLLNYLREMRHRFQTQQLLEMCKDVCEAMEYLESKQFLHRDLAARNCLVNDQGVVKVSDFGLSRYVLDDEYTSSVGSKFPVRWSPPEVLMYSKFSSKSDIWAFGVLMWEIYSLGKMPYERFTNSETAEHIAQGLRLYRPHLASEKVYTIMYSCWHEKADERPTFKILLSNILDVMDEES
Sequence of Tyrosine-protein kinase Blk (Homo sapiens) (P51451 2-505 limits assumed): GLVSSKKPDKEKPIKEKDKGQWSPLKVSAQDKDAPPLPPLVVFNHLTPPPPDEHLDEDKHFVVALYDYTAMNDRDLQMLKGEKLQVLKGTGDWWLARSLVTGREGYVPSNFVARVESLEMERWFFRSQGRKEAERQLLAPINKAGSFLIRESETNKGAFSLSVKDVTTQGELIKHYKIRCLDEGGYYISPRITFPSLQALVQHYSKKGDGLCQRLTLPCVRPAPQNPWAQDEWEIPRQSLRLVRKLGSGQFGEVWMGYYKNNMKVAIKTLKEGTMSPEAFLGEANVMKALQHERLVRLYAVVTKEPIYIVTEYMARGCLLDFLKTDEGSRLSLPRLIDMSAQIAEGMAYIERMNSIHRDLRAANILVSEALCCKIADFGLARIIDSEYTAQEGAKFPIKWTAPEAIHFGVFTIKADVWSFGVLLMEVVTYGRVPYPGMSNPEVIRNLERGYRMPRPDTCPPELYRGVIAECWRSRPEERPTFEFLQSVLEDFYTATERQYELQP
Sequence of Aurora kinase B (Homo sapiens) (Q96GD4 whole entry): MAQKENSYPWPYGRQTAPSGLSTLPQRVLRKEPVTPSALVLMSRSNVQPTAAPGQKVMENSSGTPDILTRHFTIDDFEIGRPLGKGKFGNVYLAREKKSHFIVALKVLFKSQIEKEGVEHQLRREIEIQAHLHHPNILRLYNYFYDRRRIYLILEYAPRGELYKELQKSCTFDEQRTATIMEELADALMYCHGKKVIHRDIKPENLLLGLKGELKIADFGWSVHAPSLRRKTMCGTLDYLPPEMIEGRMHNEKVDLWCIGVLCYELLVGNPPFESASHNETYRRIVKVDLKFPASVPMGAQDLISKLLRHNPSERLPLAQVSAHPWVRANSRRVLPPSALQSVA

For the molecule `Nc1nc(Nc2ccc(S(N)(=O)=O)cc2)nn1C(=S)Nc1c(F)cccc1F`, the residual activity was 75% (inactive) in experiment [1]; -1% in [2]; -5% in [3]; -5% in experiment [4]; -2% in [5]; -2% in [6]. Moreover, the residual activity in experiment [7] is 1%; in experiment [8], 10%; in experiment [9], 0%; in [10], 0%; in experiment [11], -2%; in experiment [12], 0%. The residual activity is 3% in experiment [13]; 2% in [14]; 49% in experiment [15]; 8% in experiment [16]; 79% in experiment [17]; 27% in experiment [18]. The residual activity in experiment [19] was 7%; in experiment [20], 0%.
Consider `Cc1nc2cc3nc(-c4cccs4)cnc3cc2n1C`, for which the residual activity in experiment [1] is 99% (inactive); in experiment [2], 112%; in experiment [3], 90%; in experiment [4], 52%; in experiment [5], 95%; in [6], 83%. The residual activity in [7] is 88%; in experiment [8], 69%; in experiment [9] it was 80%; in experiment [10], 16%; in experiment [11] it was 102%; in experiment [12], 42%. Further, the residual activity in experiment [13] came out at 87%; in experiment [14], 68%; in experiment [15], 109%; in experiment [16], 98%; in [17], 93%; in [18] it was 83%. For the same molecule, the residual activity stood at 100% in [19] and 48% in experiment [20].
For `CC(=O)c1ccc(N2CCOCC2)cc1O`, the residual activity in experiment [1] was 107% (inactive); in [2] it was 95%; in experiment [5] it was 110%; in experiment [6], 102%; in experiment [7], 109%; in [8] it was 100%. Moreover, the residual activity came out at 100% in experiment [9]; 95% in experiment [10]; 106% in [11]; 84% in experiment [12]; 110% in experiment [13]; 85% in experiment [14]. The residual activity in experiment [15] was 108%; in experiment [16] it was 107%; in [17], 91%.
As for `O=C1Nc2ccc(Br)cc2/C1=C\c1cc2c([nH]1)CCCC2`, the residual activity in [1] is 103% (inactive); in experiment [2], 81%; in experiment [3], 105%; in experiment [4], 75%; in [9], 18%; in experiment [10], 8%. Also, the residual activity in experiment [11] is 82%; in [12], 69%; in experiment [13], 72%; in [14] it was 62%; in [15] it was 107%; in experiment [16], 107%. In addition, the figures for the residual activity in experiment [18], in experiment [19] and in experiment [20] were 109%, 82% and 38%, respectively.
As to `COc1cc2ncnc(N3CCN(C(=O)Nc4ccc(Oc5ccccc5)cc4)CC3)c2cc1OC`, the residual activity was 113% (inactive) in [1]; 67% in [2]; 110% in experiment [5]; 118% in experiment [6]; 51% in experiment [7]; 48% in experiment [8]. In addition, the residual activity in [9] was 15%; in experiment [10], 7%; in [11] it was 71%; in [12] it was 25%; in [13] it was 71%; in [14], 60%. The residual activity in experiment [15] amounted to 98%; in [16], 98%; in [17] it was 92%; in experiment [18], 112%; in [19], 100%; in experiment [20], 72%.
Regarding `O=C1Nc2cc(Br)ccc2/C1=C1/Nc2ccccc2/C1=N\O`, the residual activity in [1] is 103% (inactive); in experiment [2] it was 86%; in experiment [4] it was 6%; in [5], 16%; in [6], 2%; in [7] it was 31%. Besides, the residual activity in experiment [8] was 25%; in experiment [9], 3%; in experiment [10], -1%; in experiment [11] it was 74%; in experiment [12] it was 76%; in experiment [13], 52%. Besides, the residual activity in [14] turned out to be 39%; in experiment [15] it was 90%; in experiment [16], 102%; in experiment [17] it was 1%; in [18] it was 0%; in experiment [19], 1%. For the same molecule, the residual activity in experiment [20] amounted to 5%.
Regarding `O=C1NC(=O)/C(=C\c2ccc3nccnc3c2)S1`, the residual activity was 104% (inactive) in experiment [1]; 80% in experiment [2]; 100% in experiment [3]; 81% in [4]; 89% in experiment [5]; 86% in experiment [6]. Besides, the residual activity in experiment [7] is 94%; in [8] it was 46%; in [9] it was 71%; in experiment [10], 39%; in experiment [11], 106%; in [12] it was 59%. Also, the residual activity in experiment [13] was 75%; in experiment [14], 54%; in experiment [15] it was 99%; in experiment [16], 103%; in [17] it was 99%; in experiment [18], 93%. Moreover, the residual activity is 114% in experiment [19] and 79% in experiment [20].

The values above are taken from ChEMBL document CHEMBL2218924, “A broad activity screen in support of a chemogenomic map for kinase signalling research and drug discovery” (Biochem J, 2013).
